A selection: hits, their analogues and other compounds. The true share with any hit is near 7.5%.
Luc counter – counter-screen: inhibitors of Kinase-Glo firefly luciferase; 0.28% of 200,000 active; Potency, µM (doses to about 38.3 µM), most hits filed as inhibitors; Kinase-Glo luciferase, ATP luminescence, 8 min; AID 1379; also: nearly all actives have a fitted effect of over 60% in size
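Luminescence was the read-out, taken after 8-minute incubation at ambient temperature. Luciferase turned over luciferin with 10 uM ATP in imidazole pH 7.2 buffer containing KCl, MgCl2, Tween 20 and BSA.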
Rab9 prom act – Rab9 promoter activation; Huh7 Rab9 promoter-luciferase reporter, luminescence, 24 h; Potency, µM (top dose mostly 9.22 µM), most hits filed as activators; 2.8% of 320,000 active; also: nearly all actives have a fitted effect of over 60% in size
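Rab9 promoter-driven luciferase in stably transfected Huh7 cells; 1500 cells/well rested 2 h, exposed to compound in DMSO for 24 h at 37 °C, 5% CO2. Luminescence read 10 min after adding luciferase reagent at ambient temperature.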
SMN2 splice enh – SMN2 splice variant enhancement | HEK293 SMN2-luciferase splicing reporter, luminescence, 30-36 h | Potency, µM (top dose mostly 46.1 µM), usual class: activators | 2.8% of 210,000 active | AID 1458; also: nearly all actives have a fitted effect of over 55% in size
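HEK293 cells carry an SMN2 […]–luciferase reporter in which exon 7 inclusion puts luciferase in frame. Cells were plated 10-12 h before compound addition, then incubated 30-36 h at 37C. ONE-Glo luminescence was read; sodium butyrate at 4.5 mM final served as control.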
NPC1 promoter act – NPC1 promoter activation. Huh7 NPC1 promoter luciferase reporter, 24 h. Potency, µM (highest dose often 9.22 µM), most hits filed as activators. 2.4% of 320,000 active; also: nearly all actives have a fitted effect of over 60% in size
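Cells: Huh7 expressing luciferase under the NPC1 promoter, 1500/well. Seeded 2 h, compound added, incubated 24 h at 37 °C. Luciferase reagent, 10 min ambient, then luminescence.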
ELG1 genotox – induces genotoxicity in HEK293T cells with luciferase-tagged ELG1 | HEK293T ELG1-luciferase reporter, luminescence, 16 h | Potency, µM (doses to about 46 µM), hits mostly activators | 1.3% of 330,000 active | AID 504466; also: nearly all actives have a fitted effect of over 60% in size
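16 hr compound incubation (37 °C, 5% CO2) of HEK293T cells carrying luciferase-tagged ELG1; luciferase then measured by ONE-Glo luminescence after 30 min at RT.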
FLuc modulator – firefly luciferase modulation, counter-screen for miR-21 project; P08659; purified FLuc, Km substrates, luminescence inhibition; Potency, µM (series often up to 57.5 µM), most hits filed as inhibitors; 6.9% of 360,000 active; AID 588342; also: nearly all actives have a fitted effect of over 55% in size
Target sequence (P08659 whole entry, looked up): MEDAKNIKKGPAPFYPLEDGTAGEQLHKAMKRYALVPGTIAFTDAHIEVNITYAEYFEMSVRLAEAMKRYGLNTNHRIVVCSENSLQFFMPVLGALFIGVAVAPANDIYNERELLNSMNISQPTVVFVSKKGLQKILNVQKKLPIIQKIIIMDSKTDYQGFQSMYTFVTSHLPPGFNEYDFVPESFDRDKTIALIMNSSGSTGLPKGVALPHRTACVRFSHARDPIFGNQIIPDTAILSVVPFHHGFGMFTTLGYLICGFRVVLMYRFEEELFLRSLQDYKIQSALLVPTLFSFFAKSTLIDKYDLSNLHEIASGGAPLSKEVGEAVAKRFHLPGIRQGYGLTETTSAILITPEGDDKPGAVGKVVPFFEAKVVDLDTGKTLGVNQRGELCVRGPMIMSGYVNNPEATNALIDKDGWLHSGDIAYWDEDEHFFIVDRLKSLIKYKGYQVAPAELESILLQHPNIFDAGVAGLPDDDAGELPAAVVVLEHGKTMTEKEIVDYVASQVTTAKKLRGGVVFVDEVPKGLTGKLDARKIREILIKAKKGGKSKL
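Purified P. pyralis luciferase (10nM final) with 10uM D-luciferin and 10uM ATP (Km levels) in 50mM Tris acetate pH 7.5, 10mM Mg acetate, 0.01% Tween-20, 0.05% BSA; qHTS 6-point titration, ~60 µM downward; luminescence read.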
A number is an active result; n = inactive; u = inconclusive; x = no result given; [ ] = dose if it differs, or a comment. Calls follow the shape of the dose curve; as a rule, active = well fitted curve in the direction sought with a large enough effect; inconclusive = small, poorly fitted or top-dose-only effect, or another doubt; inactive = no such curve, though single readings can be large; an effect the other way counts as inactive or inconclusive.

SMILES	Luc counter	Rab9 prom act	SMN2 splice enh	NPC1 promoter act	ELG1 genotox	FLuc modulator
O=C(Nc1ccn(C2CC(OC(=O)c3ccccc3)C(CO)O2)c(=O)n1)c1ccccc1 (stereo not given)	n	n	n	n	n	n
CC1CCN(c2nc3ccc(C(=O)NCCCN4CCCCC4C)cc3s2)CC1 (stereo not given)	x	n	x	n	u	u
O=c1c2c(nc3cc(-c4ccc(F)cc4)[nH]n13)CCCC2	n	0.45µM	u	u	2.3µM	1.5µM
Cc1ccc(OCC(=O)Nc2ccc(O)c(C(=O)O)c2)cc1C	n	n	n	n	n	17µM
O=C(Nc1ccc2ccccc2n1)c1ccccc1	x	0.89µM	x	2.2µM	u	2.4µM
CN1CCN(c2ccc(NC(=O)COc3ccccc3Cl)cc2)CC1	n	n	n	n	u	u
COc1ccc(Br)cc1[C@H]1[C@@H]2C=CCC[C@@]2(C)C(=O)N1Cc1ccccc1	x	n	x	n	n	n
Cc1cccc(CCNC(=O)CNS(=O)(=O)c2ccc3nc(C)sc3c2)c1	x	n	x	n	n	n
COc1cccc(/C=N/NC(=O)c2ccc(=O)n(C)c2)c1OC	n	n	n	n	n	n
Cc1c(CC(=O)NCC(=O)O)c(=O)oc2cc3occ(-c4ccccc4)c3cc12	x	n	x	n	n	24µM
Cc1ccc(Cl)cc1NC(=O)Cn1c(=O)n(CCCS(=O)(=O)C2CCCCC2)c(=O)c2ccccc21	x	x	n	x	x	n
Cc1cccn2cc(-c3ccc(S(=O)(=O)N4CCCCC4)cc3)nc12	n	n	x	n	n	n
Cc1ccc(S(=O)(=O)N2CCOCC2)cc1NC(=O)Cn1nc(C)c([N+](=O)[O-])c1C	x	n	x	n	n	n
Cc1ccc(N/C=C/C(=O)c2ccc(C)cc2)cc1	n	1.58µM	x	1.41µM	u	0.757µM
COc1ccc(/C(N)=N/OC(=O)CCCc2ccccc2)cc1OC	n	n	n	n	n	u
c1ccc2cc(-c3cc4ccccn4c3)ccc2c1	n	3.2µM	11µM	3.2µM	3.7µM	0.85µM
CCOC(=O)c1nc2sc3c(c2c(=O)[nH]1)CCC(C)C3 (stereo not given)	x	n	x	n	n	16.9µM
O=C(COC(=O)c1cccc(NC(=O)c2ccc(Br)cc2)c1)c1ccc(Cl)cc1	x	x	u	x	x	2.7µM
COc1ccc(OC)c2[nH]c(C(=O)N/N=C/c3ccccc3O)cc12	x	n	x	n	u	u
O=C(Nc1ccc(OC(F)(F)F)cc1)Nc1cccc([N+](=O)[O-])c1	x	n	x	n	n	24µM
CC(CNC(=O)Cn1ccc2cc(S(=O)(=O)N3CCCCCC3)ccc21)c1ccccc1 (stereo not given)	x	x	x	x	x	n
CC1CCN(C(=O)c2cc(-c3cccc(Cl)c3)on2)CC1	x	x	u	x	x	24µM
CN1CCN(C(=O)/C=C\c2ccc(Cl)cc2)CC1	n	n	n	n	n	n
CCOc1ccc(N=c2scc(-c3ccccc3)n2CCO)cc1	n	n	u	n	n	15.1µM
CC1(C)Cc2ccccc2C(N/N=C/c2ccc(Cl)cc2)=N1	n	n	n	n	n	17µM
SMILES	Luc counter	Rab9 prom act	SMN2 splice enh	NPC1 promoter act	ELG1 genotox	FLuc modulator
O=C(Nc1cccc2nsnc12)c1ccc2c(c1)OCCO2	n	3.55µM	u	u	u	10.7µM
Cc1cccc(-c2nc(SCC(=O)Nc3ccc4c(c3)OCCO4)c(-c3ccccc3)[nH]2)c1	x	x	n	x	x	8.5µM
CCc1cc2c(Sc3nc4ccccc4s3)ncnc2s1	n	n[1.84 µM]	x	n	n	11µM
COc1ccccc1NC(=O)CCn1c(=O)c2cccn2c2ccccc21	x	n	x	n	n	n
N/C(=N\OC(=O)c1ccccc1Cl)c1ccc(Cl)cc1	n	u	16µM	n	2.6µM	1.3µM
Cc1cccc(/C(N)=N/OC(=O)Cc2ccccc2)c1	n	n	n	n	u	15µM
CC(C)CN(C(=O)C1CCCO1)c1c(N)n(CC(C)C)c(=O)[nH]c1=O (stereo not given)	x	n	x	n	n	n
Cc1cc(C(=O)CSc2nnnn2-c2ccc(O)cc2)c(C)n1C	n	n	n	n	n	u
